# Results from PubChem BioAssay AID1345085 (National Center for Advancing Translational Sciences (NCATS), 2018).
# Inconclusive results are not listed. The source made the active and inactive calls. Calls come from the whole dose curve; as a rule, active = well fitted cell-killing curve with a large enough effect; inconclusive = small, poorly fitted or top-dose-only effect, or effect the other way; inactive = no such curve, though single readings can be large or run the other way.
# Test system: JEG-3
# Experiment: Confirmatory qHTS for gynecologic anti-cancer compounds from libraries of approved drugs and bioactive compounds; note: nearly all actives have a fitted effect of over 55% in size
# Conditions: gynecologic cancer cell panel viability, ATPlite luminescence, 48 h; series mostly up to 57.6 µM
# How it was run: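 Seeding 1,000 cells per well preceded overnight (16 h) attachment, after which 48 h drug treatment across 57.5 uM–0.977 nM (11 points) was applied. Remaining cellular ATP, detected by ATPlite luminescence, defined IC50.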
# Potency is the fitted concentration of half-maximal effect.
row,SMILES,Potency
1,NC(=O)c1cccc2cn(-c3ccc([C@@H]4CCCNC4)cc3)nc12,inactive
2,CC(C)Nc1cc(-c2c[nH]c(C(=O)N[C@H](CO)c3cccc(Cl)c3)c2)c(Cl)cn1,27.3 µM (active)
3,Cc1cnc(Nc2ccc(OCCN3CCCC3)cc2)nc1Nc1cccc(S(=O)(=O)NC(C)(C)C)c1,24.3 µM (active)
4,Nc1ccc(-c2ccc3ncc4ccc(=O)n(-c5cccc(C(F)(F)F)c5)c4c3c2)cn1,2.43 µM (active)
5,CN[C@@H](C)C(=O)N[C@H]1CN(C(=O)CC(C)C)CC[C@H]2CC[C@@H](C(=O)NC(c3ccccc3)c3ccccc3)N2C1=O,inactive
6,O=C(O)C1(Cc2cccc(Nc3nccs3)n2)CCC(Oc2cccc(Cl)c2F)CC1 (stereo not given),inactive
7,CCC1C(=O)N(C)c2cnc(Nc3ccc(C(=O)NC4CCC(N5CCN(CC6CC6)CC5)CC4)cc3OC)nc2N1C(C)C (stereo not given),0.0611 µM (active)
8,CCCc1nn(C)c2c(=O)[nH]c(-c3cc(S(=O)(=O)N4CCN(C)CC4)ccc3OCC)nc12,inactive
9,CN1CCN(CCOc2cc(OC3CCOCC3)c3c(Nc4c(Cl)ccc5c4OCO5)ncnc3c2)CC1,inactive
10,CC(=O)NCC(=O)N1C2CCC1c1cc(Nc3ncc(C(F)(F)F)c(NC4CCC4)n3)ccc12 (stereo not given),19.3 µM (active)
11,CCCCN(CCCC)CC(O)c1cc(Cl)cc2c1-c1ccc(Cl)cc1/C2=C/c1ccc(Cl)cc1 (stereo not given),inactive
12,CCS(=O)(=O)c1cccc(-c2cc(C(=O)NC3CCN(C)CC3)c(C)c3[nH]c4ncc(C)cc4c23)c1,2.67 µM (active)
13,COCCOc1ccc2c(c1)ncn2-c1ccc2cccc(N3CCC(N)CC3)c2n1,10.9 µM (active)
14,CC(=O)O[C@H]1C(=O)[C@@]2(C)[C@H]([C@H](OC(=O)c3ccccc3)[C@]3(O)C[C@H](OC(=O)[C@H](O)[C@@H](NC(=O)c4ccccc4)c4ccccc4)C(C)=C1C3(C)C)[C@]1(OC(C)=O)CO[C@@H]1C[C@@H]2O,0.0259 µM (active)
15,CC(C)C[C@H](NC(=O)[C@H](CCc1ccccc1)NC(=O)CN1CCOCC1)C(=O)N[C@@H](Cc1ccccc1)C(=O)N[C@@H](CC(C)C)C(=O)[C@@]1(C)CO1,17.2 µM (active)
16,CC(C)C[C@H](NC(=O)[C@@H](NC(=O)c1cccc(-c2ccccc2)n1)[C@@H](C)O)B(O)O,1.53 µM (active)
17,Cc1nc(N)sc1-c1ccnc(Nc2ccc(N3CCOCC3)cc2)n1,13.7 µM (active)
18,Nc1nccc(Oc2ccc(NC(=O)c3c[nH]cc(-c4ccc(F)cc4)c3=O)cc2F)c1Cl,4.32 µM (active)
19,CN(C)CC/C=C1\c2ccccc2COc2ccccc21,inactive
20,N=C(N)c1ccc(OCCCCCOc2ccc(C(=N)N)cc2)cc1,3.43 µM (active)
21,CC(C)C[C@H](NC(=O)[C@H](Cc1ccccc1)NC(=O)c1cnccn1)B(O)O,0.217 µM (active)
22,CC(C)CC(=O)Nc1n[nH]c2c1CN(C(=O)C1CCN(C)CC1)C2(C)C,1.09 µM (active)
23,CC[C@@]1(O)C(=O)OCc2c1cc1n(c2=O)Cc2c-1nc1ccccc1c2/C=N/OC(C)(C)C,0.0217 µM (active)
24,O=C(/C=C/c1cccc(S(=O)(=O)Nc2ccccc2)c1)NO,1.19 µM (active)
25,Cc1ccc(C(=O)Nc2ccc(CN3CCN(C)CC3)c(C(F)(F)F)c2)cc1C#Cc1cnc2cccnn12,27.3 µM (active)
26,C=CC(=O)Nc1cc2c(Nc3ccc(F)c(Cl)c3)ncnc2cc1OCCCN1CCOCC1,27.3 µM (active)
27,Nc1nc(=S)c2[nH]cnc2[nH]1,4.32 µM (active)
28,Cc1cc(C2CCCCC2)n(O)c(=O)c1,11.1 µM (active)
29,O=C(NCC(O)CO)c1ccncc1Nc1ccc(I)cc1F (stereo not given),inactive
30,COc1cc2nccc(Oc3ccc(NC(=O)C4(C(=O)Nc5ccc(F)cc5)CC4)cc3)c2cc1OC,10.9 µM (active)
